# In the supplement of paper PMC9135407:
# Where “and” joins values, the source holds several entries; their conditions need not be identical. Equal values may be shown once. Where a name gives a salt, the structure may show the parent alone. Screen size: about 5,800 compounds; about 620 (11%) showed activity. Only a selection was taken, and actives are over-represented in it overall. A number with no mark means an inactive call.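 How the source made its calls: active = score above a cut-off or among the top three wells of a plate; in these data no inactive exceeds 0.85.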
# Tested on: primary human hepatic stellate cells (donor 1)
# Assay: scaled lipid accumulation score (0 = DMSO-like, 1 = nortriptyline-like); higher = stronger HSC inactivation (lipid re-accumulation), active = hit call of the paper
# Settings: 48 h
# [1] = library stock concentration: 3.33 mM
# [2] = library stock concentration: 10 mM
# [3] = library stock concentration: 1 mM
smiles,measurement,setting,value
CNc1nc(Nc2cnn(C3CCN(C4COC4)CC3F)c2Cl)ncc1C(F)(F)F (stereo unspecified),scaled lipid accumulation score,[1],≤ -0.009
same,scaled lipid accumulation score,[2],≤ 0
CCCCC(C)(O)CC=CC1C(O)CC(=O)C1CCCCCCC(=O)OC (stereo unspecified) [8-iso Misoprostol],scaled lipid accumulation score,[3],≤ 0
CCc1cncnc1N1CCN(Cc2nc3ccc(C(F)(F)F)cc3[nH]2)CC1,scaled lipid accumulation score,library stock concentration: 80 uM,≤ 0
same,scaled lipid accumulation score,library stock concentration: 400 uM,≤ 0
same,scaled lipid accumulation score,library stock concentration: 2 mM,≤ 0
same,scaled lipid accumulation score,[1],≤ 0
same,scaled lipid accumulation score,[2],0.077 and 0.419 and ≤ 0
CN1CCN(c2nc3cc(C(F)(F)F)ccc3n3cccc23)CC1.O=C(O)/C=C\C(=O)O [listing 1 of 2 here],scaled lipid accumulation score,[2],1.15 (active)
CN1CCN(c2nc3cc(C(F)(F)F)ccc3n3cccc23)CC1.O=C(O)/C=C\C(=O)O [listing 2 of 2 here],scaled lipid accumulation score,[2],0.974 (active)
CCCCC/C=C\C[C@@H](O)/C=C/c1cccc(C[C@@H](O)CCCCO)n1,scaled lipid accumulation score,library stock concentration: 100 uM,≤ -0.021
CCNC(=O)CCC/C=C\C[C@@H]1[C@@H](CC[C@@H](O)CCc2ccccc2)[C@H](O)C[C@@H]1O [Latanoprost ethyl amide],scaled lipid accumulation score,[3],≤ 0
O=C1NCCc2[nH]c(-c3ccnc(-c4cnc5ccccc5c4)c3)cc21 [MK-2 Inhibitor III],scaled lipid accumulation score,[1],≤ 0
C=C[C@H]1CN2CC[C@H]1C[C@H]2[C@H](O)c1ccnc2ccc(OC)cc12 [Quinine],scaled lipid accumulation score,library stock concentration: 6.2 mM,0.205
C=C[C@H]1CN2CC[C@H]1C[C@H]2[C@H](O)c1ccnc2ccc(OC)cc12 [Quinine sulfate],scaled lipid accumulation score,library stock concentration: 4.7 mM,0.308
same,scaled lipid accumulation score,[2],≤ 0 and 0.364
C=C[C@H]1CN2CC[C@H]1C[C@H]2[C@H](O)c1ccnc2ccc(OC)cc12 [Quinine HCl Dihydrate],scaled lipid accumulation score,[1],0.077
same,scaled lipid accumulation score,[2],0.31
CC(C)[C@H](N)C(=O)OCC(CO)OCn1cnc2c(=O)nc(N)[nH]c21 (stereo partly specified),scaled lipid accumulation score,[2],0.228
CCCCCCC[C@H](O)/C=C/[C@H]1[C@H](O)CC(=O)[C@@H]1C/C=C\CCCC(=O)O [20-ethyl Prostaglandin E2],scaled lipid accumulation score,[3],≤ 0
CC(CCCO)C1CCC2C3C(O)CC4CC(=O)CCC4(C)C3CC(O)C12C (stereo unspecified) [3-keto Petromyzonol],scaled lipid accumulation score,[3],≤ 0
CN(C)CCOc1ccc(/C(=C(/CCCl)c2ccccc2)c2ccccc2)cc1,scaled lipid accumulation score,[2],≤ 0
CN(C)CCOC(=O)COc1ccc(Cl)cc1 [Meclofenoxate hydrochloride],scaled lipid accumulation score,,≤ 0
same,scaled lipid accumulation score,[2],≤ -0.027
CN(C)CCOC(=O)COc1ccc(Cl)cc1 [Meclofenoxate (Centrophenoxine) HCl],scaled lipid accumulation score,[1],≤ 0
same,scaled lipid accumulation score,[2],0.043
CN(C)CCOc1ccc(/C(=C(/CCCl)c2ccccc2)c2ccccc2)cc1 [Toremifene],scaled lipid accumulation score,library stock concentration: 4.9 mM,0.264
CN(C)CCOc1ccc(/C(=C(/CCCl)c2ccccc2)c2ccccc2)cc1.O=C(O)CC(O)(CC(=O)O)C(=O)O,scaled lipid accumulation score,[2],0.946 (active)
CN(C)CCOC(=O)COc1ccc(Cl)cc1 [Centrophenoxine hydrochloride],scaled lipid accumulation score,[2],0.032
CC/C(=C(\c1ccccc1)c1ccc(OCCN(C)C)cc1)c1ccccc1 [Tamoxifen],scaled lipid accumulation score,[2],0.674 and 0.394
same,scaled lipid accumulation score,library stock concentration: 13.5 mM,0.777
CN(C)CCOc1ccc(/C(=C(/CCCl)c2ccccc2)c2ccccc2)cc1 [Toremifene Citrate],scaled lipid accumulation score,[1],0.112
OCCOc1ccc(/C(=C(/CCCl)c2ccccc2)c2ccccc2)cc1 [Ospemifene],scaled lipid accumulation score,[1],0.069
same,scaled lipid accumulation score,[2],0.171
CN(C)CCOc1ccc(C(=C(CCCl)c2ccccc2)c2ccccc2)cc1.O=C(O)CC(O)(CC(=O)O)C(=O)O [Toremifene Citrate],scaled lipid accumulation score,[2],1.23 (active)
CC/C(=C(\c1ccccc1)c1ccc(OCCN(C)C)cc1)c1ccccc1 [Tamoxifen citrate],scaled lipid accumulation score,,0.372
same,scaled lipid accumulation score,library stock concentration: 3.5 mM,0.611
same,scaled lipid accumulation score,library stock concentration: 5.4 mM,0.421
same,scaled lipid accumulation score,[2],0.253 and 0.681 and 0.432
CC/C(=C(\c1ccccc1)c1ccc(OCCN(C)C)cc1)c1ccccc1 [Tamoxifen Citrate],scaled lipid accumulation score,[1],0.368
same,scaled lipid accumulation score,[2],0.579
